Screening data: PubChem BioAssay, several laboratories
Compounds with a hit are over-represented: about 1.9% of the library has one in this group of screens.
GSIS activator: GLuc luminescence reporter in INS-1E cells, primary screen for activators of glucose-dependent secretion of insulin. INS-1E GLuc reporter insulin secretion, 2-3 h. activation, % at 16.6 µM. 370,000 compounds, 0.61% hits;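 active = lowest replicate activation of at least 40%, so every replicate reaches that level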;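 note: 0% = median of neutral control wells and 100% = median of IBMX positive control wells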
Neddyl block: cullin neddylation inhibition | TR-FRET cullin neddylation, biochemical | inhibition, % at 25 µM | 360,000 compounds, 0.58% hits | AID 651699; in the data active = inhibition above about 36%
Vif imaging: inhibitors of HIV Vif; HEK293T cells, Vif self-association by quenched fluorescence, imaging, 24 h; 340,000 compounds, 0.35% hits; AID 602346; inhibition, % at 7.49 µM; in the data active = inhibition above about 50%, passing the limit was not always enough
A1 inh: inhibitors of the anti-apoptotic protein A1, read as caspase activation; MEF A1-2A-BIM cells, Caspase-Glo 3/7 luminescence, 3 h; percent of clofoctol response, vehicle zero; caspase activation, % (no concentration beside the values); 330,000 compounds, 0.066% hits; AID 2462;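 active = over half of replicate activation scores above 10%, or exactly half above 10 with the replicate mean above 10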
dFosB act-1: mouse delta FosB homodimer activation; P13346; purified delta FosB, TAMRA-CDK5 oligo fluorescence polarization; percent of positive-control signal above neutral wells; activation, % at 25 µM; 340,000 compounds, 0.99% hits; AID 493131;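 active = mean activation above about 17%, with every replicate also reaching it, limit read from the data, passing the limit was not always enough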
Target sequence (P13346 whole entry, looked up): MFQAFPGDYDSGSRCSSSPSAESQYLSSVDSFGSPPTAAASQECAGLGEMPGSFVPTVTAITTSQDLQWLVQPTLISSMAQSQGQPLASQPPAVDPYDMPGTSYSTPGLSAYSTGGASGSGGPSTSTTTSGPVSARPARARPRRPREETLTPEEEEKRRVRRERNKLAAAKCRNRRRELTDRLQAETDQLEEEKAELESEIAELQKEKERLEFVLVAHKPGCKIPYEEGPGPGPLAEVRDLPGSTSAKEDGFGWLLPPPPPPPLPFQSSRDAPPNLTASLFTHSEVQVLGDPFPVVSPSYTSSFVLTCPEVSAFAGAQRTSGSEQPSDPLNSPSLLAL
dFosB act-2: delta FosB (mouse) homodimer activation; shares compounds with dFosB act-1; purified delta FosB, TAMRA-CDK5 oligo fluorescence polarization; normalised: neutral wells 0, positive control 100; activation, % at 24.9 µM; 2,400 tested, under 10 active; AID 588690;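 active = highest replicate activation at or above 34% and every replicate reaching that threshold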;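 note: higher polarization means more probe DNA bound by delta FosB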
* marks the source's active call; other numbers are inactive results.

What do the screens show for `CCOC(=O)N1CCN(C2=Nc3cccc4cccc2c34)CC1`?
Neddyl block: 25.3; Vif imaging: -3.0; A1 inh: 0.3; dFosB act-1: 21.8*; dFosB act-2: 0.0

How did COc1cc(NC(=O)c2ccco2)c(C(=O)OCC(=O)c2c[nH]c3ccccc23)cc1OC do in these assays?
GSIS activator: -10.5; Neddyl block: 11.2; Vif imaging: -6.1; A1 inh: -0.3; dFosB act-1: 38.6*; dFosB act-2: 7.0

What do the screens show for `CC1=C(/C=C/C(C)=C/C=C/C(C)=C\C(=O)O)C(C)(C)CCC1`?
Neddyl block: 6.5; Vif imaging: -1.2; A1 inh: 1.7; dFosB act-1: -2.7

Results for CCN(CC)CCN(C(=O)c1ccc2c(c1)CCCC2)c1nc2ccc(C)cc2s1 ?
GSIS activator: -26.7; Neddyl block: 8.5; Vif imaging: -6.8; A1 inh: 0.1; dFosB act-1: 10.9

How did O=C(Nc1ccc2c(c1)C(=O)NC2=O)c1cccc(Cl)c1 do in these assays?
GSIS activator: 0.5; Neddyl block: 23.7; Vif imaging: 11.9; A1 inh: -2.5; dFosB act-1: 25.3*; dFosB act-2: 1.5

How did COc1ccc(C(=O)c2cnc[nH]2)cc1OC do in these assays?
GSIS activator: 69.8*; Neddyl block: -10.8; Vif imaging: 15.1; A1 inh: 0.7; dFosB act-1: 2.0

Results for CC(=O)Nc1ccc(NC(=O)c2cc(-c3ccc(C)c(C)c3O)n[nH]2)cc1 ?
GSIS activator: 10.6; Neddyl block: 20.4; Vif imaging: -1.0; A1 inh: 0.2; dFosB act-1: 68.2*; dFosB act-2: 0.1

What do the screens show for `C[C@@H]1CN([C@@H](C)CO)C(=O)c2cc(NC(=O)Nc3cccc4ccccc34)ccc2O[C@@H](C)CCCCO[C@H]1CN(C)CC1CCCCC1`?
GSIS activator: -28.9

How did CN1[C@@H]2c3cccc(=O)n3C[C@@H]2[C@@H](CO)[C@@H]1C(=O)NCC1CCCCC1 do in these assays?
GSIS activator: 7.4

How did C[C@@H]1CCCCO[C@H](CN(C)Cc2ccccc2)[C@@H](C)CN([C@@H](C)CO)C(=O)c2cc(NC(=O)NC3CCCCC3)ccc2O1 do in these assays?
GSIS activator: -26.0

What do the screens show for `O=C(C[C@@H]1C/C=C\C[C@@H](Cc2ccc(F)cc2)C(=O)OC[C@@H](Cc2ccccc2)NC1=O)N[C@H](CO)Cc1ccccc1`?
GSIS activator: 11.8; Neddyl block: -13.3; Vif imaging: 6.8; A1 inh: 0.5; dFosB act-1: 32.0*; dFosB act-2: 4.9

What do the screens show for `Cc1cc(N/N=C/c2cccc(Cl)c2)nc(NCc2ccccc2)n1`?
GSIS activator: -12.9; Neddyl block: 16.4; Vif imaging: -1.4; A1 inh: 0.7; dFosB act-1: 41.0*; dFosB act-2: 2.5

Results for CCOC(=O)c1ccc(NC(=O)C(=O)NCc2ccc(/C=C(/C#N)C(=O)NCCOC)o2)cc1 ?
GSIS activator: 0.9; Neddyl block: 38.8; Vif imaging: 16.5; A1 inh: -0.6; dFosB act-1: 23.5*; dFosB act-2: -2.4

What do the screens show for `C#CCOCCOCCOCCNc1nc(N2CCN(C(=O)[C@H](Cc3ccc(O)cc3)n3cc([C@@H](N)C(C)CC)nn3)CC2)nc(N2CCN(C(=O)[C@H](Cc3cc4ccccc4[nH]3)n3cc([C@@H](N)C(C)CC)nn3)CC2)n1` (stereo partly drawn)?
Neddyl block: -27.6; Vif imaging: 0.8; A1 inh: 0.6; dFosB act-1: 39.6*; dFosB act-2: -6.6

What do the screens show for `Cc1cc(NC(=O)c2cc(-c3ccccn3)nc3c(Cl)cccc23)no1`?
GSIS activator: 9.7; Neddyl block: -55.3; Vif imaging: -2.1; A1 inh: 0.0; dFosB act-1: 14.7

Results for COc1cc2c(cc1OC)/C(=C/C(=O)c1cccc([N+](=O)[O-])c1)NCC2 ?
GSIS activator: 38.1; Neddyl block: -23.1; Vif imaging: -2.3; A1 inh: -0.5; dFosB act-1: -14.2

Results for O=C(N/N=C\c1cccnc1)c1cc(-c2ccc(Cl)s2)[nH]n1 ?
GSIS activator: -8.8; Neddyl block: -9.3; Vif imaging: -7.1; A1 inh: 1.4; dFosB act-1: 32.9*; dFosB act-2: 3.2

Results for CN(C)CCN(C(=O)c1ccco1)c1nc2cc3c(cc2s1)OCCO3 ?
GSIS activator: 14.1; Neddyl block: -0.6; Vif imaging: 3.7; A1 inh: 0.2; dFosB act-1: 30.2*; dFosB act-2: -4.3

Results for CCC(=O)c1cn(CC(=O)Nc2cccc(C)c2C)c2ccccc12 ?
GSIS activator: -7.5; Neddyl block: -40.0; Vif imaging: -8.6; A1 inh: -0.1; dFosB act-1: 25.3*; dFosB act-2: 6.9

How did Cc1cc(Nc2cccc(Cl)c2)nc(NCc2ccccc2)n1 do in these assays?
GSIS activator: 14.6; Neddyl block: 44.6*; Vif imaging: -1.3; A1 inh: -0.5; dFosB act-1: 40.9*; dFosB act-2: -1.4

Results for CCC(=O)Nc1ccc2c(c1)C(=O)N(C)C[C@@H](OC)[C@@H](C)CN(Cc1ccccc1)[C@@H](C)CO2 ?
GSIS activator: -2.4

Results for COc1cccc(CNC(=O)CCCn2c(=S)[nH]c3cc4c(cc3c2=O)OCO4)c1 ?
Neddyl block: -94.4; Vif imaging: -15.3; A1 inh: -3.1; dFosB act-1: 32.2*; dFosB act-2: 3.3

How did O=C([C@H]1[C@H](CO)[C@H]2Cn3c(ccc(C4=CCCC4)c3=O)[C@@H]1N2C(=O)c1cccnc1)N1CCOCC1 do in these assays?
GSIS activator: -4.1

How did N#C/C(=C\Nc1ccc2cn[nH]c2c1)c1nc(-c2ccccc2)cs1 do in these assays?
GSIS activator: 13.0; Neddyl block: 10.6; Vif imaging: 1.2; dFosB act-1: -4.3

Results for CCN(C(=O)COC(=O)CNC(=O)C12CC3CC(CC(C3)C1)C2)C1CCS(=O)(=O)C1 (stereo not drawn) ?
GSIS activator: -3.5; Neddyl block: -2.2; Vif imaging: -7.3; A1 inh: -0.1; dFosB act-1: 0.6

Results for CCc1nc(SCC(=O)Nc2ccccc2C)n[nH]1 ?
GSIS activator: 1.0; Neddyl block: -10.8; Vif imaging: 0.1; A1 inh: -1.6; dFosB act-1: -5.4

Results for CCN(CC)CCN(C(=O)c1ccc2c(c1)CCCC2)c1nc2c(C)cccc2s1 ?
GSIS activator: -7.5; Neddyl block: 10.3; Vif imaging: -5.0; A1 inh: 0.0; dFosB act-1: 29.3*; dFosB act-2: -4.8

What do the screens show for `O=C(C[C@@H]1C[C@@H]2c3cc(NS(=O)(=O)c4ccccc4)ccc3O[C@@H]2[C@H](CO)O1)NCC(F)(F)F`?
GSIS activator: -5.3

What do the screens show for `O=C(NCc1ccc2c(c1)OCO2)C1CCN(S(=O)(=O)c2ccc(F)cc2)CC1`?
GSIS activator: -14.0; Neddyl block: 9.6; Vif imaging: -0.3; A1 inh: 1.1; dFosB act-1: -2.9

What do the screens show for `C[C@@H]1CN([C@@H](C)CO)C(=O)CCCn2cc(nn2)CO[C@H]1CN(C)S(=O)(=O)c1cccs1`?
GSIS activator: 1.8; Neddyl block: 3.4; Vif imaging: -3.9

Results for O=C(COc1ccc2c(-c3ccccc3)cc(=O)oc2c1)Nc1ccc(CN2CCOCC2)cc1 ?
GSIS activator: 21.1; Neddyl block: 15.8; Vif imaging: 4.9; A1 inh: -0.2; dFosB act-1: 27.1*; dFosB act-2: 1.7
